PubChem BioAssay (EPA / NIEHS)
Inconclusive results are not listed. More than one record can exist for a structure, and the calls need not agree. Calls of active or inactive are those of the source. The calls were made as follows, unless noted: active = hit-call score of the fitted dose curve at least 0.9, where 1 is the maximum; inactive = score below 0.9.

Legend:
CD69, CD69 (gene 969) = assay: BSK_SAg_CD69: BioMAP Diversity Plus: SAg Assay for CD69 Biomarker Activity (AID 2283089); conditions: primary human HUVEC with PBMC; actives raise or lower the signal;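 as to AC50: cell surface CD69 protein quantified by ELISA with fluorescence detection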
How it was run: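 HUVEC co-cultured with PBMC were dosed with chemical, and CD69 was measured by ELISA with fluorescence read-out 24 h later. Bidirectional curve fitting used DMSO as negative control and activity baseline.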

[1] = read-out: Monocyte Chemoattractant Protein-1 (MCP1), CCL2 (gene 6347); assay: BSK_SAg_MCP1: BioMAP Diversity Plus: SAg Assay for Monocyte Chemoattractant Protein-1 (MCP1) Biomarker Activity (AID 2283090); conditions: primary human HUVEC with PBMC; actives raise or lower the signal
How it was run: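 MCP-1 levels in the endothelial–PBMC SAg co-culture were quantified by ELISA at 24 h post-dosing; both increases and decreases versus DMSO scored. Cytotoxicity monitored by SRB total protein in parallel cultures.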

[2] = read-out: E-selectin (Homo sapiens) (UniProt P16581); assay: BSK_SAg_Eselectin: BioMAP Diversity Plus: SAg Assay for Eselectin Biomarker Activity (AID 2283091); conditions: primary human HUVEC with PBMC; actives raise or lower the signal
How it was run: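 Cell-surface E-selectin is read by ELISA at 24 h in the SAg co-culture of HUVEC and PBMC. Curves are fitted in both directions relative to DMSO. Parallel SRB total-protein staining tracks overt toxicity.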

[3] = read-out: Monokine induced gamma interferon (MIG), CXCL9 (gene 4283); assay: BSK_SAg_MIG: BioMAP Diversity Plus: SAg Assay for Monokine induced gamma interferon (MIG) Biomarker Activity (AID 2283092); conditions: primary human HUVEC with PBMC; actives raise or lower the signal
How it was run: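 HUVEC plus human PBMC co-culture, chemicals dosed and MIG (CXCL9) quantified by ELISA at 24 h. Bidirectional curve fitting against DMSO as negative control and baseline, so both gain and loss of signal count as activity.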

[4] = read-out: Interleukin-8 (IL8), CXCL8 (gene 3576); assay: BSK_SAg_IL8: BioMAP Diversity Plus: SAg Assay for Interleukin-8 (IL8) Biomarker Activity (AID 2283094); conditions: primary human HUVEC with PBMC; actives raise or lower the signal
How it was run: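 ELISA read-out of IL-8 in a primary human vascular co-culture (umbilical vein endothelium plus PBMC), taken 24 h after compound addition. Values derive from bidirectional fits against DMSO negative controls.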

[5] = BSK_SAg_Proliferation: Cell Proliferation Assessment in the BioMAP Diversity Plus: SAg Assay (AID 2283095); conditions: primary human HUVEC with PBMC;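 also: relative cell number as total protein by SRB absorbance in sub-confluent culture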
How it was run: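 Cells (endothelium plus PBMC, human primary) were dosed with chemical, cultured 96 h, fixed in 10% TCA and stained with 0.1% SRB. Absorbance at 560 nm gave relative protein, fitted bidirectionally relative to DMSO.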

[6] = BSK_SAg_SRB: Viability Assessment in the BioMAP Diversity Plus: SAg Assay (AID 2283096); conditions: primary human HUVEC with PBMC;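 also: cells read one day after compound addition; hits may be either gain or loss of signal compared with DMSO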
How it was run: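 Endothelial/PBMC primary human co-culture; compound 24 h; fix 10% TCA, stain 0.1% SRB, A560; protein content as cytotoxicity proxy; bidirectional curve fit, DMSO = baseline.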

[7] = target: human CYP1A1, CYP1A1 (gene 1543) (UniProt P04798); assay: NVS_ADME_hCYP1A1: NovaScreen (NVS) CYP450-related Enzyme Activity (ADME) Assay for human CYP1A1 (AID 2283100; active = hit-call score of the fitted dose curve at least 0.9, where 1 is the maximum)
How it was run: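 Chemicals were first tested in duplicate at 10 uM, and those passing a 30% inhibition threshold were rerun as concentration series topping at 20 uM. Fluorescence read-out of recombinant enzyme turnover after 1 h, relative to acetonitrile.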

[8] = target: human CYP2C9, CYP2C9 (gene 1559) (UniProt P11712); assay: NVS_ADME_hCYP2C9: NovaScreen (NVS) CYP450-related Enzyme Activity (ADME) Assay for human CYP2C9 (AID 2283108; active = hit-call score of the fitted dose curve at least 0.9, where 1 is the maximum)
How it was run: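 Cell-free assay of recombinant human CYP2C9 produced in Sf9 cells, with enzyme activity read by fluorescence intensity 0.75 h after compound addition. Loss of signal versus an acetonitrile negative control indicates inhibition. Primary screen used 10 uM in duplicate; actives were retested in concentration series.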

[9] = target: Cytochrome P450 2C19 (Homo sapiens) (UniProt P33261); assay: NVS_ADME_hCYP2C19: NovaScreen (NVS) CYP450-related Enzyme Activity (ADME) Assay for human CYP2C19 (AID 2283113; active = hit-call score of the fitted dose curve at least 0.9, where 1 is the maximum)
How it was run: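 Compounds first screened in duplicate at 10 uM, then confirmed in concentration series. Insect-cell-expressed human CYP2C19 turned over a fluorogenic substrate, and fluorescence was read after 1 h. Inhibition taken as signal loss relative to acetonitrile.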

[10] = target: human CYP19A1, CYP19A1 (gene 1588) (UniProt P11511); assay: NVS_ADME_hCYP19A1: NovaScreen (NVS) CYP450-related Enzyme Activity (ADME) Assay for human CYP19A1 (AID 2283098; active = hit-call score of the fitted dose curve at least 0.9, where 1 is the maximum;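 as to AC50: potency for inhibitors seen as loss of fluorescent enzyme signal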)
How it was run: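 Cell-free enzyme assay with recombinant protein and a specific fluorogenic substrate, read by fluorescence intensity 0.5 h after dosing. Primary screen ran in duplicate at 10 uM; actives were retested in concentration series. Loss of signal versus acetonitrile baseline.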

[11] = target: human CYP1A2, CYP1A2 (gene 1544) (UniProt P05177); assay: NVS_ADME_hCYP1A2: NovaScreen (NVS) CYP450-related Enzyme Activity (ADME) Assay for human CYP1A2 (AID 2283102; active = hit-call score of the fitted dose curve at least 0.9, where 1 is the maximum;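 also: potency for inhibition since loss of fluorescence marks reduced CYP1A2 activity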)
How it was run: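 Enzyme activity of insect-cell-expressed human CYP1A2 measured by fluorescence 0.5 h after compound addition, relative to acetonitrile. Compounds first tested in duplicate at 10 uM, actives followed up in concentration series.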

[12] = target: human CYP2J2, CYP2J2 (gene 1573) (UniProt P51589); assay: NVS_ADME_hCYP2J2: NovaScreen (NVS) CYP450-related Enzyme Activity (ADME) Assay for human CYP2J2 (AID 2283106; active = hit-call score of the fitted dose curve at least 0.9, where 1 is the maximum)
How it was run: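 Cell-free assay of recombinant CYP2J2 with a fluorogenic substrate, read 1 h after dosing; loss of signal versus acetonitrile. Primary screen at 10 uM in duplicate, then concentration-response up to 20 uM for chemicals passing threshold (e.g., 30% inhibition).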

[13] = target: Cytochrome P450 3A4 (Homo sapiens) (UniProt P08684); assay: NVS_ADME_hCYP3A4: NovaScreen (NVS) CYP450-related Enzyme Activity (ADME) Assay for human CYP3A4 (AID 2283110; active = hit-call score of the fitted dose curve at least 0.9, where 1 is the maximum)
How it was run: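 Cell-free assay using insect-cell-expressed human CYP3A4 with a fluorogenic substrate; fluorescence intensity was read 0.33 hour after dosing. Loss of signal relative to acetonitrile vehicle indicated inhibition. Primary single-concentration screen at 10 uM, in duplicate, then concentration series.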

[14] = target: human CYP2A6, CYP2A6 (gene 1548) (UniProt P11509); assay: NVS_ADME_hCYP2A6: NovaScreen (NVS) CYP450-related Enzyme Activity (ADME) Assay for human CYP2A6 (AID 2283099; active = hit-call score of the fitted dose curve at least 0.9, where 1 is the maximum)
How it was run: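 Compounds screened at 10 uM (duplicate) and, if active, titrated to a 20 uM top concentration against insect-cell-expressed CYP2A6. Loss of fluorescent product signal after 0.5 h, relative to acetonitrile baseline, indicates inhibition.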

[15] = target: human CYP2B6, CYP2B6 (gene 1555) (UniProt P20813); assay: NVS_ADME_hCYP2B6: NovaScreen (NVS) CYP450-related Enzyme Activity (ADME) Assay for human CYP2B6 (AID 2283101; active = hit-call score of the fitted dose curve at least 0.9, where 1 is the maximum)
How it was run: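 Recombinant human CYP2B6 with fluorogenic substrate, read by fluorescence intensity 1 h after dosing. Primary screen in duplicate at 10 uM, actives followed in concentration series; signal loss relative to acetonitrile control.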

[16] = BSK_SAg_PBMCCytotoxicity: PBMC Cytotoxicity Assessment in the BioMAP Diversity Plus: SAg Assay (AID 2283093); conditions: primary human HUVEC with PBMC;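 also: PBMC viability measured as Alamar Blue reduction fluorescence at 546/580 nm; fitted both ways against DMSO so a hit may be loss or gain of signal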
How it was run: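 Human umbilical vein endothelial cells co-cultured with PBMC; PBMC (75,000/well) pre-treated with compound 1 h, then activated with SEB and TSST-1 (20 ng/mL final each) for 90 h. Alamar Blue added 6 h, fluorescence 546/580 nm; bidirectional fit versus DMSO.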

Measured: AC50

Chain of human CYP19A1, CYP19A1 (gene 1588) (P11511 whole entry, looked up): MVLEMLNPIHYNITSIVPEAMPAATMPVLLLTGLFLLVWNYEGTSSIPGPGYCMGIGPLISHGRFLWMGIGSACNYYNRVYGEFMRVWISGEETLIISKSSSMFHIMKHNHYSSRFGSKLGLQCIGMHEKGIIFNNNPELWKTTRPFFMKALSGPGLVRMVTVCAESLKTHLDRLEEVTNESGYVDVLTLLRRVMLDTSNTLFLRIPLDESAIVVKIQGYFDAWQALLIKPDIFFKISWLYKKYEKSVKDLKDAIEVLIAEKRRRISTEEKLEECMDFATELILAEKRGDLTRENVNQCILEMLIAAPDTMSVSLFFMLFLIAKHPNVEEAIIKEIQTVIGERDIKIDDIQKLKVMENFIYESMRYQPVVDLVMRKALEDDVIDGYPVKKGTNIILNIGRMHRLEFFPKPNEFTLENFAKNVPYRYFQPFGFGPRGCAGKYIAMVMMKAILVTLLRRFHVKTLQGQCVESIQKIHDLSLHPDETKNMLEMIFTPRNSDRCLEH
Chain of E-selectin (Homo sapiens) (P16581 whole entry, looked up): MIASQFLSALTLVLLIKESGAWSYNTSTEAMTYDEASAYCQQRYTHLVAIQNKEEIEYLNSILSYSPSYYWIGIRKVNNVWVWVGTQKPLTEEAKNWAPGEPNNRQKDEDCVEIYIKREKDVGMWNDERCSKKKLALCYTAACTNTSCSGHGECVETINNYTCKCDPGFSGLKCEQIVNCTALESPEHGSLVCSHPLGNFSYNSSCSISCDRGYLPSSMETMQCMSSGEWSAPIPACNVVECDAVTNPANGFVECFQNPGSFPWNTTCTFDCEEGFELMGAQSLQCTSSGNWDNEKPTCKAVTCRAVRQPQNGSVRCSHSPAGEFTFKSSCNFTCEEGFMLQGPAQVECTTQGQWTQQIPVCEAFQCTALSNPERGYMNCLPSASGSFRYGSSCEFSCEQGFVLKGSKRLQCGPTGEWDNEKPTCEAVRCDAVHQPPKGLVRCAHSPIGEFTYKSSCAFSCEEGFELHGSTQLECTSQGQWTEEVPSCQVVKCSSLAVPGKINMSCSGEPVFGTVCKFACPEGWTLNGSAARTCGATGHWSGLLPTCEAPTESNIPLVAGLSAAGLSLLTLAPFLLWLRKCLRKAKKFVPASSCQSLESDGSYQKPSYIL
Chain of human CYP1A1, CYP1A1 (gene 1543) (P04798 whole entry, looked up): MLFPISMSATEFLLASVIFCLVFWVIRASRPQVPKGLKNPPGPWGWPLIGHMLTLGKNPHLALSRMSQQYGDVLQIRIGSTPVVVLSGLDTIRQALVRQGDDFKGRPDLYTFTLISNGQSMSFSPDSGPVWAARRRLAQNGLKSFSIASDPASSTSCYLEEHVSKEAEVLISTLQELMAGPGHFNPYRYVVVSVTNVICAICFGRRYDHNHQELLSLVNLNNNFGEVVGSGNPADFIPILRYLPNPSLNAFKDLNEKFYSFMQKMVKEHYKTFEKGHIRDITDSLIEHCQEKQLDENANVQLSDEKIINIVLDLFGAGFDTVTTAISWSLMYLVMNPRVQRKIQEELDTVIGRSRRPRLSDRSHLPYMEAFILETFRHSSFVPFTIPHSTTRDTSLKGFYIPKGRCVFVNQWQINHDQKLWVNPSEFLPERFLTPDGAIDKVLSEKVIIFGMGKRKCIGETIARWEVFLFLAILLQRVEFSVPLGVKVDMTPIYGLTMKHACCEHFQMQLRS
Chain of human CYP2B6, CYP2B6 (gene 1555) (P20813 whole entry, looked up): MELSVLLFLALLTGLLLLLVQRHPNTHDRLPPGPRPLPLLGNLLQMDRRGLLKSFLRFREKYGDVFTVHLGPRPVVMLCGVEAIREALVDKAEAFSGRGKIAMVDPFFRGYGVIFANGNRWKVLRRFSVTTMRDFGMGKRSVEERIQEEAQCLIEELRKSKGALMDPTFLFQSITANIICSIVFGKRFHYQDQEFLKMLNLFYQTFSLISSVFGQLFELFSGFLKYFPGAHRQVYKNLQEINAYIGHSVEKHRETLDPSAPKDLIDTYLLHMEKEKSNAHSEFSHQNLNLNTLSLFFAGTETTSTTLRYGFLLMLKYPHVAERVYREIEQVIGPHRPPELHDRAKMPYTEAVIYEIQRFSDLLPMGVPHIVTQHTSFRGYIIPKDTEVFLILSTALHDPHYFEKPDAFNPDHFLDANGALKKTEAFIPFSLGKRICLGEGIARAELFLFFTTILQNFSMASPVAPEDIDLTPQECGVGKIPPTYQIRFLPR
Chain of Cytochrome P450 3A4 (Homo sapiens) (P08684 whole entry, looked up): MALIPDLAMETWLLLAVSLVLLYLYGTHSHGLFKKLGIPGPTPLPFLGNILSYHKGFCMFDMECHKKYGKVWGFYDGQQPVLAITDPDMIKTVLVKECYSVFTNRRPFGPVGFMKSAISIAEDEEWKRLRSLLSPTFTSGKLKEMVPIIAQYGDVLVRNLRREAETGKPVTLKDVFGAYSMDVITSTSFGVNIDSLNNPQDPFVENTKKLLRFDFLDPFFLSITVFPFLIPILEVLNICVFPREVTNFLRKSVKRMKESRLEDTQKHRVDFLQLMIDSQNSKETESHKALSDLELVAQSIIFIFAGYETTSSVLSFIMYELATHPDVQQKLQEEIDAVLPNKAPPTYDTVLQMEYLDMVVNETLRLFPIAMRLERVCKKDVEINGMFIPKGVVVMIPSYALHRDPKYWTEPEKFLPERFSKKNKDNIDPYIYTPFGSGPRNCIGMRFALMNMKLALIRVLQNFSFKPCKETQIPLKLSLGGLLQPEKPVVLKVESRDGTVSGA
Chain of human CYP2C9, CYP2C9 (gene 1559) (P11712 whole entry, looked up): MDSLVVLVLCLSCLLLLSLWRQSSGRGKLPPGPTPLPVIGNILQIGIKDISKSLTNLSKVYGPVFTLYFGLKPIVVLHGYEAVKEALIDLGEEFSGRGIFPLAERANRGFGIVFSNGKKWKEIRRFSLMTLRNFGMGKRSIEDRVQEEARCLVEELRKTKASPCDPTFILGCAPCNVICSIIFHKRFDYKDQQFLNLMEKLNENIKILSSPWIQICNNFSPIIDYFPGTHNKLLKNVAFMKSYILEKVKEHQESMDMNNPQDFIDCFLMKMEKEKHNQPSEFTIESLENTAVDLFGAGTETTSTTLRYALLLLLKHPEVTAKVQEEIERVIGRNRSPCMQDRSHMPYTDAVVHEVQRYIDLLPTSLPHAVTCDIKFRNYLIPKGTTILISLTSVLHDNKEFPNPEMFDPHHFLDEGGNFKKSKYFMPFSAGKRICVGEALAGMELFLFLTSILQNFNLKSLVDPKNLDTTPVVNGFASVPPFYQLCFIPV
Chain of human CYP2J2, CYP2J2 (gene 1573) (P51589 whole entry, looked up): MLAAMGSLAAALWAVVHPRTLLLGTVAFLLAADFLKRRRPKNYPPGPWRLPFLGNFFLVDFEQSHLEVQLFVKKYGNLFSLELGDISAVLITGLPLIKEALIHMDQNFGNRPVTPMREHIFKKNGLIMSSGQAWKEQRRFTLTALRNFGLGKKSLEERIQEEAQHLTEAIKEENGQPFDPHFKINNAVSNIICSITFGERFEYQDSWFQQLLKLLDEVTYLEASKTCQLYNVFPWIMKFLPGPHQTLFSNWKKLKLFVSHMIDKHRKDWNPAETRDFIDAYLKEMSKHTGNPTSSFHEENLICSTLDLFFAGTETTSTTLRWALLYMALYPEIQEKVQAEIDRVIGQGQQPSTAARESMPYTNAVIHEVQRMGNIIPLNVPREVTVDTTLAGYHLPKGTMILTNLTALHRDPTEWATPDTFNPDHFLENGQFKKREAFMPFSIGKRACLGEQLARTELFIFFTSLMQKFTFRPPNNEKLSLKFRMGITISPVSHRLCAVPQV
Chain of human CYP1A2, CYP1A2 (gene 1544) (P05177 whole entry, looked up): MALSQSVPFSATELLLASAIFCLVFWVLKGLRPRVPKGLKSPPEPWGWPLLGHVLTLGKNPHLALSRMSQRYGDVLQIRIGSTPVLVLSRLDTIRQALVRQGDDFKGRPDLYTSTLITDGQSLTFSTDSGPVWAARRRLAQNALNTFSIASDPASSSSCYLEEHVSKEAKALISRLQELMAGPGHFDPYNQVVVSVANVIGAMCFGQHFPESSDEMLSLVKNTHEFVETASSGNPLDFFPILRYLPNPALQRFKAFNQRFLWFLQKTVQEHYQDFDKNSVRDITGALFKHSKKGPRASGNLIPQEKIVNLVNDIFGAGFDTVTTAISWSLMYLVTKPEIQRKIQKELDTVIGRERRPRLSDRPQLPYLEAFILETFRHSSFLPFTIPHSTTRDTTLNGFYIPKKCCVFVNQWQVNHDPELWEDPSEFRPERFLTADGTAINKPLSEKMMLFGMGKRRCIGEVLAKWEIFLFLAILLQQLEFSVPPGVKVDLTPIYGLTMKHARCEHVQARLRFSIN
Chain of human CYP2A6, CYP2A6 (gene 1548) (P11509 whole entry, looked up): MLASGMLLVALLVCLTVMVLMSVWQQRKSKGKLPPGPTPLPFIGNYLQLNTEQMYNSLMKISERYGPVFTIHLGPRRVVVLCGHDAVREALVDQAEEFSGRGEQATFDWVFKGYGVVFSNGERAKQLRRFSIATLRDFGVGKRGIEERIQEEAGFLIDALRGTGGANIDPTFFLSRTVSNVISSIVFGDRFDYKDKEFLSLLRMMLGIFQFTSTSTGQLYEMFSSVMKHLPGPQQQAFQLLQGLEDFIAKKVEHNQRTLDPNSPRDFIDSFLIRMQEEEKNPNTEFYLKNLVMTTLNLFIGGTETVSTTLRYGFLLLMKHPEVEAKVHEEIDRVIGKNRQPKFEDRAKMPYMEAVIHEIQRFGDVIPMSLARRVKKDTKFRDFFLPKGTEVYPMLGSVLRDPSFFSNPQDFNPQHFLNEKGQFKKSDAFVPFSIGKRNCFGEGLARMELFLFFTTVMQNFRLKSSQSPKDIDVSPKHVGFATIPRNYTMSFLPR

CCCCN(CCCC)SN(C)C(=O)Oc1cccc2c1OC(C)(C)C2
active: CD69, CD69 (gene 969) 27.6 µM | [1] 37 µM | [2] 32.6 µM | [3] 32.1 µM | [4] 33 µM | [5] 9.37 µM | [6] 24 µM | [8] 16.8 µM
inactive: [7] | [9]

Cc1cccc(N)c1
inactive: CD69, CD69 (gene 969) | [1] | [2] | [3] | [4] | [5] | [6]

CC(C)(C)c1ccccc1OP(=O)(Oc1ccccc1)Oc1ccccc1
active: CD69, CD69 (gene 969) 27.5 µM | [1] 27.7 µM | [2] 20 µM | [3] 34.6 µM | [4] 20 µM | [5] 10.8 µM | [6] 30.7 µM

CCCCCCCc1ccc(O)cc1
inactive: [10] | [9]
active: CD69, CD69 (gene 969) 39.2 µM | [1] 36 µM | [2] 31.6 µM | [3] 37.2 µM | [4] 33.1 µM | [5] 18.8 µM | [6] 37.1 µM | [10] 5.15 µM

O=C(O)C=CC(F)(C(F)(F)F)C(F)(F)F
inactive: CD69, CD69 (gene 969) | [1] | [2] | [3] | [4] | [5] | [6]

O=S(=O)(F)C(F)(F)C(F)(F)C(F)(F)C(F)(F)C(F)(F)C(F)(F)C(F)(F)C(F)(F)F
inactive: CD69, CD69 (gene 969) | [1] | [2] | [3] | [4] | [5] | [6]

CC1(C)CN=C(NN=C(/C=C/c2ccc(C(F)(F)F)cc2)/C=C/c2ccc(C(F)(F)F)cc2)NC1
inactive: [7] | [13]
active: [11] 12.9 µM | [12] 5.19 µM

CC(C)(C)OOC(C)(C)C
inactive: CD69, CD69 (gene 969) | [1] | [2] | [3] | [4] | [5] | [6]

CCC(C)(C)c1ccc(O)cc1
inactive: CD69, CD69 (gene 969) | [1] | [2] | [3] | [4] | [5] | [6] | [14]
active: [15] 10 µM

Cc1c([N+](=O)[O-])cc2c(c1[N+](=O)[O-])C(C)(C)CC2(C)C
inactive: CD69, CD69 (gene 969) | [1] | [2] | [3] | [4] | [6]
active: [5] 7.41 µM

CCOP(=S)(OCC)SCS(=O)(=O)CC
inactive: CD69, CD69 (gene 969) | [1] | [2] | [3] | [4] | [5] | [6]

OCC1CO1 (centres undefined)
inactive: CD69, CD69 (gene 969) | [1] | [3] | [16] | [4] | [5] | [6]
